# Results filed as inconclusive are left out. The source made the active and inactive calls. Calls follow the shape of the dose curve; as a rule, active = well fitted inhibition curve with a large enough effect; inconclusive = small, poorly fitted or top-dose-only effect; inactive = flat fitted curve, though single readings scatter.
# Assay: Secondary Assay for lipid storage modulators: Cytotoxcity for probe SAR
# Settings: Drosophila S3 cells viability, CellTiter-Glo luminescence, 24 h; series mostly up to 46.1 µM
# Source text: NIH Molecular Libraries Probe Production Centers Network [MLPCN] NIH Chemical Genomics Center [NCGC] MLPCN Grant: 1 R03 MH085686-01 Assay Submitter (PI): Beller, Mathias; Max-Planck-Institut fur Biophysikalische Chemie, Germany. NCGC Assay Overview: Storing lipids as a reservoir for energy or the anabolism of elementary metabolites is a common feature of probably all cells and is conserved from bacteria to humans. The universal cellular lipid storage organelle is the so-called lipid storage droplet (LD). Although ubiquitous, LDs share a simple structure composed of a hydrophobic core that harbors the storage lipids, which is shielded by a droplet-specific phospholipid monolayer to which proteins are attached. The current model of LD biogenesis involves an incorporation of the lipid core into the membrane leaflets of the endoplasmic reticulum (ER) followed by a subsequent budding-like maturation of a LD, which ultimately pinches off. Once released, LD volume can increase by localized lipogenesis or fusion of existing droplet. Storage lipids are re-mobilized enzymatically by lipase activity. Lipase regulation in the adipocyte is heavily studied and involves multiple components including catecholamine signaling, the LD-associated proteins Perilipin and comparative gene identification (CGI-58) and at least two lipases named hormone sensitive lipase (HSL) and adipocyte triglyceride lipase (ATGL). LD regulation outside of the adipocyte is poorly understood and only few components are known. However, there is an urgent need to learn more about ectopic fat depots as mislocalized storage of lipids, for example in the liver or muscle, is an eminent health problem associated with insulin resistance or the metabolic syndrome. We developed a laser-scanning cytometer assay to enable 1,536-well screening and combined the results of the small molecules screen with an RNAi database based on lipid storage. The compound was tested here for cytotoxcity using CellTiter-Glo.
# Assay Protocol Summary: Cytotoxcity assay was performed with embryonic Drosophila S3 cells (Bloomington Drosophila Genomics Resource Center [DGRC]). We dispensed 4 uL of cells at 1.25 x 10^6 cells/mL into Greiner solid white 1,536-well plates with a bottle-valve solenoid-based dispenser (Aurora) to obtain 5,000 cells/well. A total of 23 nL of compound solution of different concentrations were transferred to the assay plates using a Kalypsys pin tool equipped with a 1,536-pin array containing 10-nL slotted pins (FP1S10, 0.457-mm diameter, 50.8 mm long; V&P Scientific). One microliter of oleic acid (400 uM) was added, and the plate was lidded with stainless steel rubber gasket lined lids containing pinholes. After 24 hrs of incubation at 24 degrees Celsius and 95% humidity, 4 uL of CellTiter-Glo (Promega) was added to the wells. Luminescence was detected on the Perkin Elmer ViewLux.
row,SMILES,outcome
1,CCOc1ccc(CCNC(=O)c2ccccc2)cc1OCC,inactive
2,CCOc1ccc(CCNC(=O)c2ccc(C(=O)c3ccccc3)cc2)cc1OCC,inactive
3,CCOC(=O)C1CCN(C(=O)C2(NC(=O)Nc3ccccc3Cl)CCCC2)CC1,inactive
4,CCC/C=C/C/C=C/C=C/C=N/NN=O,inactive
5,CCOc1ccc(CCNC(=O)c2ccc(Oc3ccccc3)cc2)cc1OCC,inactive

# Source: PubChem BioAssay AID488908 (National Center for Advancing Translational Sciences (NCATS), 2010)
